# Measurements as given in PubChem BioAssay.
# For some of these results: Measured potencies and affinities stand elsewhere. Calls of active or inactive are those of the source.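 How the source made its calls, unless noted: active means signal rise over 3 SD above mean of control wells given weak agonist, in both repeats and first screen; inactive means the rest.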
# What was measured:
# [1] = system: TRPC4 beta (transient receptor potential cation channel C4), mouse; test: TRPC4 cation channel opening, retest – cell-based, Fluo4 calcium, HEK293 TRPC4beta/mu-opioid, duplicates, 10 µM, confirmation (AID 2426;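 active means fluorescence ratio normalized to control raised more than 50% in primary screen plus both repeat runs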); conditions: Fluo4 calcium fluorescence, at 10 µM; stronger effect = higher value
# [2] = system: transient receptor potential cation channel C4 beta (TRPC4), mouse; test: TRPC4 cation channel opening, second retest – cell-based, second round, Fluo4, HEK293 TRPC4beta/mu-opioid, 1 µM, confirmation (AID 2461;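 active means primary screen active and over 50% activation in each of two duplicate runs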); conditions: Fluo4 calcium fluorescence, at 1 µM; stronger effect = higher value
# [3] = system: TRPC4 (transient receptor potential cation channel C4 beta), mouse; test: potentiation of DAMGO EC20 TRPC4 response – cell-based, second round, Fluo-4, HEK293 TRPC4beta/mu-opioid, 1 µM, confirmation (AID 2554;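 active means primary screen hit whose fluorescence ratio, in both repeats, exceeds the weak agonist control mean by 3 SD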); conditions: DAMGO EC20, Fluo-4 calcium flux, at 1 µM; stronger effect = higher value
# [4] = system: TRPC4 beta (transient receptor potential cation channel C4), mouse; test: potentiation of DAMGO EC20 TRPC4 response – cell-based, Fluo-4, HEK293 TRPC4beta/mu-opioid, confirmation (AID 2555;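 active means primary screen hit whose calcium fluorescence ratio, in both repeats, exceeds the weak agonist control mean by 3 SD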); conditions: DAMGO EC20, Fluo-4 calcium flux, at 10 µM; stronger effect = higher value
# [5] = target: Short transient receptor potential channel 4 (Mus musculus) (UniProt Q9QUQ5); test: blockers of DAMGO-evoked TRPC4 calcium flux – cell-based, Fluo4, HEK293 TRPC4beta/mu-opioid, confirmation (AID 2636;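 active means calcium signal cut by more than 3 SD below the full-agonist control yet still positive, in both repeats and the earlier primary screen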); conditions: at 10 µM; stronger effect = higher value
# Short transient receptor potential channel 4 (Mus musculus), sequence (Q9QUQ5 whole entry, looked up): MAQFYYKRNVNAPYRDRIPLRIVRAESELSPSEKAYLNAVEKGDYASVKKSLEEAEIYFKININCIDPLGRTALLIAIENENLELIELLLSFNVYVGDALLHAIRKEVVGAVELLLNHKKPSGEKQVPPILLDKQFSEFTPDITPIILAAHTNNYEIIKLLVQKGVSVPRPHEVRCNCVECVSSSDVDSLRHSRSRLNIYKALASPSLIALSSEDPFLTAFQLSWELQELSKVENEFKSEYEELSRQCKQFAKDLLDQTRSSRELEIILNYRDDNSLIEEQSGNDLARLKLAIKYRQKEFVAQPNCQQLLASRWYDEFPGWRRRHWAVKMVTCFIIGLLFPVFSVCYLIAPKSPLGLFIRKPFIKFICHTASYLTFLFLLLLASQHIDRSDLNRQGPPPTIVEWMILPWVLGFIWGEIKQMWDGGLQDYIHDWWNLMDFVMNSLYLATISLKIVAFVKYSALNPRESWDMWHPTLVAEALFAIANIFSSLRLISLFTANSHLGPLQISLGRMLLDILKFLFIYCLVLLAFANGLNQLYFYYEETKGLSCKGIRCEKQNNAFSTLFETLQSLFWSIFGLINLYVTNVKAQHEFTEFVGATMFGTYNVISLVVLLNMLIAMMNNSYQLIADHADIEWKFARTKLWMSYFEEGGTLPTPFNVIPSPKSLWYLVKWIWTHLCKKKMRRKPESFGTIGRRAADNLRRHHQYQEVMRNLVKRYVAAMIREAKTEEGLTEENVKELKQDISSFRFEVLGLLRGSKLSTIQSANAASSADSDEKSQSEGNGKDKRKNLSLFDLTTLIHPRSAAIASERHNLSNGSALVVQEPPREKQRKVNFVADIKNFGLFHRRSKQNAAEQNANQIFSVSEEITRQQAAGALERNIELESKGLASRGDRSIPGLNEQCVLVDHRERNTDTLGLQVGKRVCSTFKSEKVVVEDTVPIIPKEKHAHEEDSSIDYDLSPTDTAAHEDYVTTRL
# [6] = target: Short transient receptor potential channel 4 (Mus musculus) (UniProt Q9QUQ5); test: blockers of DAMGO-evoked TRPC4 calcium flux – cell-based, second round, Fluo4, HEK293 TRPC4beta/mu-opioid, 1 µM, confirmation (AID 2637;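 active means calcium signal ratio cut to more than 3 SD under the fully stimulated control mean yet still positive, in both repeats and the primary screen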); conditions: at 1 µM; stronger effect = higher value
# [7] = target: Short transient receptor potential channel 4 (Mus musculus) (UniProt Q9QUQ5); test: calcium entry via TRPC4 opening agents – cell-based, HEK293 TRPC4/mu-opioid, Fluo-4 calcium, dose response (AID 434937;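 active means primary screen activator hit with a dose response curve and TRPC4 channel activation at any tested dose; inactive means no activation, no dose response, or not a primary hit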)
# [8] = target: Short transient receptor potential channel 4 (Mus musculus) (UniProt Q9QUQ5); test: potentiation of DAMGO-evoked TRPC4 calcium signal – cell-based, HEK293 TRPC4/mu-opioid, Fluo-4 calcium, EC20 DAMGO, dose response (AID 434941;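 active means earlier screen potentiator hit that boosts the TRPC4 ion channel at some dose, with a dose response; inactive means no potentiation, no dose response, or not a prior hit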;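 further: calcium entry triggered by an EC20 dose of DAMGO at the co-expressed mu-opioid receptor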)
# [9] = target: Short transient receptor potential channel 4 (Mus musculus) (UniProt Q9QUQ5); test: block of DAMGO-driven TRPC4 calcium entry – cell-based, HEK293 TRPC4/mu-opioid, Fluo-4 calcium, dose response (AID 434942;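 active means primary screen inhibitor hit that blocks the TRPC4 channel at some tested dose, yielding a dose curve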)
# [10] = target: Short transient receptor potential channel 6 (Mus musculus) (UniProt Q61143); test: TRPC6 blockade by TRPC4 inhibitor hits – cell-based, HEK293, membrane potential dye, duplicate, selectivity assay for TRPC4 inhibitor project, confirmation (AID 434948;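 active means active in primary screen and both duplicates, each dropping signal beyond three positive-control SD with fluorescence still positive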); conditions: HEK293 TRPC6, membrane potential dye fluorescence, at 10 µM, stimulated with maximal-effect acetylcholine; stronger effect = higher value
# Short transient receptor potential channel 6 (Mus musculus), sequence (Q61143 whole entry, looked up): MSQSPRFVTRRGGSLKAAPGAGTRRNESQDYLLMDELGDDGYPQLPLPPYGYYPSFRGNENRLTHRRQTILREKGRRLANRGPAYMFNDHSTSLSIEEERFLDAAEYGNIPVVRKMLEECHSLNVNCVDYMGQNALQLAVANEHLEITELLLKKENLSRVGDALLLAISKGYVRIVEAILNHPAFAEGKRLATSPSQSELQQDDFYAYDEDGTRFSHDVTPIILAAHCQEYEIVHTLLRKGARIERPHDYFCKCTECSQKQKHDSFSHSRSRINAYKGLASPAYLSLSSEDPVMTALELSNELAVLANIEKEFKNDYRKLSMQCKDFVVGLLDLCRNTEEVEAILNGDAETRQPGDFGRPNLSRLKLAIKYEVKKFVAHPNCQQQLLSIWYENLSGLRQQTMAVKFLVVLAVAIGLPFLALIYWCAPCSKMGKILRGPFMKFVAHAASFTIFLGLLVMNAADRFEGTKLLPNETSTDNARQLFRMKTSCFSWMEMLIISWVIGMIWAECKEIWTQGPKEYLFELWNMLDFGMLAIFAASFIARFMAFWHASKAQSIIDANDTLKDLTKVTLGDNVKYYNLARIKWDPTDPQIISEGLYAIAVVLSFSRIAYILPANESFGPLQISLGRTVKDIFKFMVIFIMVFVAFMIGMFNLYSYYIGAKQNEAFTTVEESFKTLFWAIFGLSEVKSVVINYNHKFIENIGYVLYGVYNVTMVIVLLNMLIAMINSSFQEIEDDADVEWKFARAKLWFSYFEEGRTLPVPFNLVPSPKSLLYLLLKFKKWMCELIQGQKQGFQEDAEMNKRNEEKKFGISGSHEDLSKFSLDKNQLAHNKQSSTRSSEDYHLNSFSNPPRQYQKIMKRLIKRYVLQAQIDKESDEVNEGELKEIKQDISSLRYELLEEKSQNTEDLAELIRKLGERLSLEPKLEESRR
# [11] = target: Short transient receptor potential channel 6 (Mus musculus) (UniProt Q61143); test: TRPC6 opening by TRPC4 activator hits – cell-based, HEK293, membrane potential dye, duplicate, selectivity assay for TRPC4 activator project, confirmation (AID 434950;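 active means membrane potential signal rise above negative control mean plus 3 SD in both duplicates, also active in the earlier TRPC4 screen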); conditions: HEK293 TRPC6, membrane potential fluorescence, at 10 µM; activation: stronger effect = higher value; outcome: activation
# [12] = target: Short transient receptor potential channel 6 (Mus musculus) (UniProt Q61143); test: positive modulators of mouse TRPC6 channel – HEK293 cells, membrane potential dye, duplicate, selectivity assay for TRPC4 potentiator project, confirmation (AID 434952;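 active means compound raising the membrane signal above positive-control mean plus 3 SD in both repeats, and a primary screen hit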); conditions: HEK293 TRPC6, membrane potential dye fluorescence, at 10 µM, maximal acetylcholine added after compound; stronger effect = higher value
# [13] = target: Short transient receptor potential channel 4 (Mus musculus) (UniProt Q9QUQ5); test: calcium flux activators in TRPC4/5HT1a cells, counter-screen for TRPC4 activator project, cell-based, second counter screen, HEK293 TRPC4/5HT1a, Fluo-4 (AID 434977;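 active means calcium signal rise above buffer-control mean plus 5 SD in both duplicates, and also a hit in the primary screen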); conditions: Fluo-4 calcium flux, at 10 µM; stronger effect = higher value
# [14] = serotonin-gated TRPC4 signal block – cell-based, second counter screen, HEK293 TRPC4/5HT1a, Fluo-4, counter-screen for TRPC4 inhibitor project, confirmation (AID 434978;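 active means primary screen active whose calcium signal fell more than 3 SD beyond the full-serotonin control mean in both duplicate plates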;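 on outcome: serotonin given first at submaximal then at maximal dose after compound preincubation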); conditions: Fluo-4 calcium flux, at 10 µM, serotonin added to trigger calcium flux; stronger effect = higher value
# [15] = system: TRPC4 (mouse), co-expressed with 5HT1a in HEK293; test: enhancement of serotonin-evoked TRPC4 response – cell-based, second counter screen, HEK293 TRPC4/5HT1a, Fluo-4, counter-screen for TRPC4 potentiator project, confirmation (AID 434979); conditions: Fluo-4 calcium flux, at 10 µM, serotonin added at its EC20 dose; stronger effect = higher value
# [16] = nonspecific calcium rise without TRPC4 – cell-based, HEK293 mu-opioid receptor line, counter-screen for TRPC4 activator project, confirmation (AID 449723;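 active means hit in primary screen, with calcium signal over 5 SD above buffer well mean in both duplicates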;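 further: counter screen cells carry the mu-opioid receptor alone and lack TRPC4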); conditions: HEK293 mu-opioid cells, Fluo-4 calcium fluorescence, at 10 µM; stronger effect = higher value
# [17] = nonspecific potentiation of DAMGO calcium response – cell-based, HEK293 mu-opioid receptor line, counter-screen for TRPC4 allosteric potentiator project, confirmation (AID 449724;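 active means calcium signal rise more than 3 SD above the low-dose agonist control mean, in both duplicate plates and the primary screen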); conditions: HEK293 mu-opioid receptor cells, Fluo-4 calcium flux, at 10 µM, compound added before EC20 DAMGO stimulus; stronger effect = higher value
smiles,measurement,setting,value
COc1ccc(CC2(CO)CCN(C/C=C/c3ccccc3OC)CC2)cc1,outcome,[1],inactive
same,outcome,[2],inactive
same,outcome,[3],inactive
same,outcome,[4],inactive
same,inhibition,[5],79% (active)
same,outcome,[6],inactive
same,outcome,[7],inactive
same,outcome,[8],inactive
same,outcome,[9],inactive
same,outcome,[10],inactive
same,outcome,[11],inactive
same,outcome,[12],inactive
same,outcome,[13],inactive
same,inhibition,[14],33.5% (active)
same,outcome,[15],inactive
same,outcome,[16],inactive
same,outcome,[17],inactive
Cc1ccc(/C=N/NC(=O)CSc2nc3ccccc3n2Cc2ccccc2)o1,outcome,[1],inactive
same,outcome,[2],inactive
same,outcome,[3],inactive
same,outcome,[4],inactive
same,outcome,[5],inactive
same,outcome,[6],inactive
same,outcome,[7],inactive
same,outcome,[8],inactive
same,outcome,[9],inactive
same,outcome,[10],inactive
same,outcome,[11],inactive
same,outcome,[12],inactive
same,outcome,[13],inactive
same,outcome,[14],inactive
same,outcome,[15],inactive
same,outcome,[16],inactive
same,outcome,[17],inactive
CCOc1ccccc1NC(=O)CN(c1ccc(OC)cc1)S(=O)(=O)c1c(C)[nH]c(=O)[nH]c1=O,outcome,[1],inactive
same,outcome,[2],inactive
same,outcome,[3],inactive
same,outcome,[4],inactive
same,outcome,[5],inactive
same,outcome,[6],inactive
same,outcome,[7],inactive
same,outcome,[8],inactive
same,outcome,[9],inactive
same,outcome,[10],inactive
same,outcome,[11],inactive
same,outcome,[12],inactive
same,outcome,[13],inactive
same,outcome,[14],inactive
same,potentiation,[15],16.4% (active)
same,outcome,[16],inactive
same,outcome,[17],inactive
O=C(Cn1nc(-c2ccccc2)ccc1=O)NCCN1CCN(Cc2ccccc2)CC1,outcome,[1],inactive
same,outcome,[2],inactive
same,outcome,[3],inactive
same,outcome,[4],inactive
same,outcome,[5],inactive
same,outcome,[6],inactive
same,outcome,[7],inactive
same,outcome,[8],inactive
same,outcome,[9],inactive
same,outcome,[10],inactive
same,outcome,[11],inactive
same,outcome,[12],inactive
same,outcome,[13],inactive
same,outcome,[14],inactive
same,potentiation,[15],13% (active)
same,outcome,[16],inactive
same,outcome,[17],inactive
COc1ccc(C(CNC(=O)C2CC2)N(C)C)cc1 (stereo not drawn),outcome,[1],inactive
same,outcome,[2],inactive
same,outcome,[3],inactive
same,outcome,[4],inactive
same,outcome,[5],inactive
same,outcome,[6],inactive
same,outcome,[7],inactive
same,outcome,[8],inactive
same,outcome,[9],inactive
same,outcome,[10],inactive
same,outcome,[11],inactive
same,outcome,[12],inactive
same,outcome,[13],inactive
same,outcome,[14],inactive
same,outcome,[15],inactive
same,outcome,[16],inactive
same,outcome,[17],inactive
Cc1cc(OCCN2CCCC2)ccc1[N+](=O)[O-],outcome,[1],inactive
same,outcome,[2],inactive
same,potentiation,[3],11% (active)
same,potentiation,[4],11% (active)
same,outcome,[5],inactive
same,outcome,[6],inactive
same,outcome,[7],inactive
same,outcome,[8],inactive
same,outcome,[9],inactive
same,outcome,[10],inactive
same,outcome,[11],inactive
same,outcome,[12],inactive
same,outcome,[13],inactive
same,outcome,[14],inactive
same,potentiation,[15],13.9% (active)
same,outcome,[16],inactive
same,outcome,[17],inactive
COc1cc(C2c3c(-c4ccccc4)n[nH]c3C(=O)N2c2ccccc2)ccc1O (stereo not drawn),outcome,[1],inactive
same,outcome,[2],inactive
same,outcome,[3],inactive
same,potentiation,[4],16% (active)
same,outcome,[5],inactive
same,outcome,[6],inactive
same,outcome,[7],inactive
same,outcome,[8],inactive
same,outcome,[9],inactive
same,outcome,[10],inactive
same,outcome,[11],inactive
same,outcome,[12],inactive
same,outcome,[13],inactive
same,outcome,[14],inactive
same,potentiation,[15],17% (active)
same,outcome,[16],inactive
same,outcome,[17],inactive
CCN1CCN(c2nc(N)c([N+](=O)[O-])c(Nc3ccc(C)cc3)n2)CC1,outcome,[1],inactive
same,outcome,[2],inactive
same,potentiation,[3],22% (active)
same,potentiation,[4],13% (active)
same,outcome,[5],inactive
same,outcome,[6],inactive
same,outcome,[7],inactive
same,outcome,[8],inactive
same,outcome,[9],inactive
same,outcome,[10],inactive
same,outcome,[11],inactive
same,outcome,[12],inactive
same,outcome,[13],inactive
same,outcome,[14],inactive
same,potentiation,[15],24.9% (active)
same,outcome,[16],inactive
same,outcome,[17],inactive
COC1=C(C)C(O)=C(C(=O)/C=C/c2ccccc2)C(=O)C1(C)C,outcome,[1],inactive
same,outcome,[2],inactive
same,outcome,[3],inactive
same,outcome,[4],inactive
same,outcome,[5],inactive
same,outcome,[6],inactive
same,outcome,[7],inactive
same,outcome,[8],inactive
same,outcome,[9],inactive
same,outcome,[10],inactive
same,outcome,[11],inactive
same,outcome,[12],inactive
same,outcome,[13],inactive
same,outcome,[14],inactive
same,outcome,[15],inactive
same,outcome,[16],inactive
same,outcome,[17],inactive
CN(C)CCCNc1nc(N)c([N+](=O)[O-])c(NCc2ccccc2)n1,outcome,[1],inactive
same,outcome,[2],inactive
same,outcome,[3],inactive
same,outcome,[4],inactive
same,outcome,[5],inactive
same,outcome,[6],inactive
same,outcome,[7],inactive
same,outcome,[8],inactive
same,outcome,[9],inactive
same,outcome,[10],inactive
same,outcome,[11],inactive
same,outcome,[12],inactive
same,outcome,[13],inactive
same,outcome,[14],inactive
same,outcome,[15],inactive
same,outcome,[16],inactive
same,outcome,[17],inactive
CC(C)(C)c1ccccc1OCCCCCn1ccnc1,outcome,[1],inactive
same,outcome,[2],inactive
same,outcome,[3],inactive
same,outcome,[4],inactive
same,outcome,[5],inactive
same,outcome,[6],inactive
same,outcome,[7],inactive
same,outcome,[8],inactive
same,outcome,[9],inactive
same,outcome,[10],inactive
same,outcome,[11],inactive
same,outcome,[12],inactive
same,outcome,[13],inactive
same,outcome,[14],inactive
same,outcome,[15],inactive
same,outcome,[16],inactive
same,outcome,[17],inactive
Cc1oc2c(c1C(=O)c1ccccc1)C(=O)C(=O)c1ccccc1-2,outcome,[1],inactive
same,outcome,[2],inactive
same,outcome,[3],inactive
same,outcome,[4],inactive
same,inhibition,[5],68% (active)
same,outcome,[6],inactive
same,outcome,[7],inactive
same,outcome,[8],inactive
same,outcome,[9],inactive
same,outcome,[10],inactive
same,outcome,[11],inactive
same,outcome,[12],inactive
same,outcome,[13],inactive
same,inhibition,[14],30.8% (active)
same,outcome,[15],inactive
same,outcome,[16],inactive
same,outcome,[17],inactive
Cc1ccc(Cn2c(=N)c(C(=O)NC3CCCCC3)cc3c(=O)n4ccccc4nc32)cc1,outcome,[1],inactive
same,outcome,[2],inactive
same,outcome,[3],inactive
same,potentiation,[4],26% (active)
same,outcome,[5],inactive
same,outcome,[6],inactive
same,outcome,[7],inactive
same,outcome,[8],inactive
same,outcome,[9],inactive
same,outcome,[10],inactive
same,outcome,[11],inactive
same,outcome,[12],inactive
same,outcome,[13],inactive
same,outcome,[14],inactive
same,outcome,[15],inactive
same,outcome,[16],inactive
same,outcome,[17],inactive
Cc1ccc(Cl)cc1N1CCN(Cc2nc3c(c(=O)[nH]c(=O)n3C)n2Cc2ccccc2F)CC1,outcome,[1],inactive
same,outcome,[2],inactive
same,outcome,[3],inactive
same,outcome,[4],inactive
same,outcome,[5],inactive
same,outcome,[6],inactive
same,outcome,[7],inactive
same,outcome,[8],inactive
same,outcome,[9],inactive
same,outcome,[10],inactive
same,outcome,[11],inactive
same,outcome,[12],inactive
same,outcome,[13],inactive
same,outcome,[14],inactive
same,potentiation,[15],25.8% (active)
same,outcome,[16],inactive
same,outcome,[17],inactive
